Experimental data reported in PubChem BioAssay (NCATS).
Records with an inconclusive call do not appear. The source made the active and inactive calls. Calls come from the whole dose curve; as a rule, active = well fitted inhibition curve with a large enough effect; inconclusive = small, poorly fitted or top-dose-only effect; inactive = flat fitted curve, though single readings scatter.

System: Zika virus NS2B-NS3 protease
Assay: Primary screen GU AMC qHTS for Zika virus inhibitors (AID 1347154);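 note: 0% = no-inhibitor control and -100% = no-enzyme control; nearly all actives have a fitted effect of over 70% in size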
Settings: Zika NS2B-NS3 unlinked protease, AMC fluorogenic substrate; series mostly up to 54.1 µM
Procedure, shortened: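 Unlinked Zika NS2B hydrophilic domain–NS3 protease complex at 25 nM in 10 mM Tris-HCl pH 8.0, 0.01% Tween 20, with an AMC peptide substrate. Fluorescence change (340/450 nm) over 15 min at room temperature, normalized to controls, fitted to 4-parameter Hill.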

Potency, inactive:
O=C(O)c1cc(Oc2ccc([N+](=O)[O-])cc2)cc(Oc2ccc([N+](=O)[O-])cc2)c1, O=C1CC2(CCCC2)CC(=O)N1CCCCNCC1COc2ccccc2O1 (stereo unspecified), Cc1c(C(=O)N(C)C2CCCCC2)sc2nc3ccc(N)cc3n12, CN(Cc1ccccc1)C(=O)[C@H](Cc1ccc2ccccc2c1)NC(=O)[C@@H]1C[C@@H](O)CN1C(=O)c1cn(C)c2ccccc12, Cn1cnnc1Sc1c([N+](=O)[O-])ncn1C, CSc1ccc([C@H]2CN3CCC[C@H]3c3ccccc32)cc1, Nc1ncnc2c1cnn2-c1ccccc1, Nc1ncnc2c1ncn2[C@@H]1O[C@H](COP(=O)(O)OP(=O)(O)CP(=O)(O)O)[C@@H](O)[C@H]1O, CCCCC[C@H](O)/C=C/[C@@H]1[C@H]2C/C(=C/CCCC(=O)O)C[C@H]2C[C@H]1O, C[C@H](N)CCP(=O)(O)O, CC(C)CC(NC(=O)NC(CCC(=O)O)C(=O)O)C(=O)O (stereo unspecified), CCn1c(=O)n(C2=C(CO)CN(CC3CCCCCCC3)CC2)c2ccccc21, c1ccc(COCCCc2cnc[nH]2)cc1, NC(C(=O)O)c1ccc(P(=O)(O)O)cc1 (stereo unspecified)

Activity change, negative = inhibition, inactive:
CC(C)=CCC/C(C)=C/CC/C(C)=C/CC[C@]1(C)CCc2c(C)c(O)c(C)c(C)c2O1 0.636% [at 6.83 µM], O=C(O)CCC/C=C\C[C@@H]1C(/C=C/[C@@H](O)COc2cccc(C(F)(F)F)c2)[C@@H](O)C[C@@H]1O (stereo partly specified) 0.372% [at 6.83 µM]
